From PubChem BioAssay (NCI)
About 79,000 compounds went through this panel and 15% of them were active in at least one assay; those are over-represented in the sample as a whole. Active and inactive are the calls of the source. Rule as the data show it: active = growth inhibition above about 70%; inactive = the rest.

Legend:
[1] = NCI Yeast Anticancer Drug Screen. Data for the rad50 strain (AID 155);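 also: 0% = growth of vehicle-only cultures of the same strain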; conditions: S. cerevisiae rad50 strain growth inhibition, hits give high values
In short: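 Vehicle-treated cultures provide the reference for the growth inhibition reported for compound-exposed, repair-deficient yeast.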

[2] = NCI Yeast Anticancer Drug Screen. Data for the mec2-1 strain (AID 157); conditions: S. cerevisiae mec2-1 strain, hits give high values
In short: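 Growth inhibition is read against vehicle-treated controls after compound exposure of the mec2-1 yeast strain, which is defective in DNA damage repair or cell cycle control.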

[3] = NCI Yeast Anticancer Drug Screen. Data for the sgs1 mgt1 strain (AID 161);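 also: 0% = growth of cultures given vehicle only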; conditions: S. cerevisiae sgs1 mgt1 strain, hits give high values
In short: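 Growth of a repair-deficient yeast mutant was monitored after compound treatment and expressed as inhibition relative to vehicle-treated cultures.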

[4] = NCI Yeast Anticancer Drug Screen. Data for the cln2 rad14 strain (AID 165);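 also: 0% = growth equal to vehicle treated cultures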; conditions: S. cerevisiae cln2 rad14 strain, hits give high values
In short: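 Growth inhibition, relative to vehicle-treated controls, is the read-out. The test organism is a yeast strain with defined genetic alterations, cln2 rad14.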

[5] = NCI Yeast Anticancer Drug Screen. Data for the bub3 strain (AID 167); conditions: S. cerevisiae bub3 mutant strain, hits give high values
In short: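 Mutant yeast screening strain plus compound; vehicle-treated cultures serve as the 0% inhibition reference.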

[6] = NCI Yeast Anticancer Drug Screen. Data for the mlh1 rad18 strain (AID 175); conditions: S. cerevisiae mlh1 rad18 strain growth inhibition, hits give high values
In short: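 Cells of a genetically altered yeast strain, deficient in DNA damage repair, were treated with compound. Their growth was then compared with that of vehicle-treated cultures to give inhibition.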

[7] = at 5.0 µM (retest, dose inferred, filed as 0.5)
[8] = at 50.0 µM (retest, dose inferred, filed as 5.0)

Measured: growth inhibition

COC(=O)[C@@]12OC[C@]34[C@H]([C@@H](O)[C@@H]1O)[C@@]1(C)[C@H](O)C(=O)C=C(C)[C@@H]1C[C@H]3OC(=O)C(OC(C)=O)[C@@H]24 (stereo not given in full)
active: [1]; [8] 98% | [1]; at 50.0 µM 91% | [2]; [8] 98% | [2]; at 50.0 µM 89.3% | [3]; [8] 98% | [3]; at 50.0 µM 87.8% | [4]; [8] 99% | [4]; at 50.0 µM 90.5% | [5]; [8] 98% | [5]; at 50.0 µM 90.5% | [6]; [8] 99% | [6]; at 50.0 µM 90.8%
inactive: [1]; [7] 36% | [2]; [7] 35% | [3]; [7] 30% | [4]; [7] 43% | [5]; [7] 19% | [6]; [7] 34%

CN1C(=O)C2N(C(=O)C1(C)S)c1ccccc1C2(C)C (stereo not given)
inactive: [1]; [7] -5% | [1]; [8] 37% | [1]; at 50.0 µM 47.7% | [2]; [7] -4% | [2]; [8] 29% | [2]; at 50.0 µM 32.5% | [3]; [7] -3% | [3]; [8] 41% | [3]; at 50.0 µM 15.7% | [4]; [7] -14% | [4]; [8] 49% | [4]; at 50.0 µM -17.6% | [5]; [7] -4% | [5]; [8] 25% | [5]; at 50.0 µM 10.3% | [6]; [7] -1% | [6]; [8] 32% | [6]; at 50.0 µM 24.8%

C#CCNCc1ccccc1
inactive: [1]; [7] 18% | [1]; [8] 63% | [1]; at 50.0 µM 66.8% | [2]; [7] 18% | [2]; [8] 47% | [2]; at 50.0 µM 35.5% | [3]; [7] 11% | [3]; [8] 63% | [4]; [7] 0% | [4]; [8] 32% | [4]; at 50.0 µM 29.4% | [5]; [7] 5% | [6]; [7] -4% | [6]; [8] 49% | [6]; at 50.0 µM 58.8%
active: [3]; at 50.0 µM 89% | [5]; [8] 78% | [5]; at 50.0 µM 76.8%

Cc1c(CC=C(c2ccccc2)c2ccccc2)cccc1C[N+](C)(C)C
active: [1]; [7] 95% | [1]; [8] 73% | [1]; at 50.0 µM 90.7% | [2]; [7] 78% | [3]; [7] 99% | [3]; [8] 98% | [3]; at 50.0 µM 99% | [5]; [8] 72% | [5]; at 50.0 µM 80.2% | [6]; [7] 95% | [6]; [8] 98% | [6]; at 50.0 µM 98.2%
inactive: [2]; [8] 34% | [2]; at 50.0 µM 62.8% | [4]; [7] 2% | [4]; [8] 61% | [4]; at 50.0 µM 48.1% | [5]; [7] 25%

N#CSCc1ccc(Cl)c(CSC#N)c1
inactive: [1]; [7] 18% | [2]; [7] 4% | [3]; [7] 8% | [4]; [7] 10% | [5]; [7] 16% | [6]; [7] 10%
active: [1]; [8] 99% | [1]; at 50.0 µM 99% | [2]; [8] 99% | [2]; at 50.0 µM 99.3% | [3]; [8] 99% | [3]; at 50.0 µM 98.8% | [4]; [8] 98% | [4]; at 50.0 µM 98.2% | [5]; [8] 100% | [5]; at 50.0 µM 98.8% | [6]; [8] 99% | [6]; at 50.0 µM 99%

CCCCCC(CCCCC)C(=O)O
active: [1]; at 50.0 µM 78.6% | [2]; at 50.0 µM 70.2% | [3]; at 50.0 µM 72% | [4]; at 50.0 µM 78% | [6]; at 50.0 µM 79.5%
inactive: [1]; [7] 0% | [1]; [8] 63% | [2]; [7] -7% | [2]; [8] 52% | [3]; [7] -20% | [3]; [8] 48% | [4]; [7] -11% | [4]; [8] 50% | [5]; [7] -5% | [5]; [8] 29% | [5]; at 50.0 µM 66.2% | [6]; [7] -1% | [6]; [8] 60%

O=C(N=c1sc2ccccc2s1)N=c1sc2ccccc2s1
inactive: [1]; [7] 1% | [1]; [8] 10% | [1]; at 50.0 µM 45.9% | [2]; [7] 35% | [2]; [8] -14% | [2]; at 50.0 µM -2.6% | [3]; [7] 14% | [3]; [8] -20% | [3]; at 50.0 µM 47.6% | [4]; [7] -32% | [4]; [8] 6% | [5]; [7] -11% | [5]; [8] 7% | [5]; at 50.0 µM 29.6% | [6]; [7] -20% | [6]; [8] 10% | [6]; at 50.0 µM 50%
active: [4]; at 50.0 µM 84%

CN(C)c1ccc(C(=C2C=CC(=[N+](C)C)C=C2)c2ccc(N(C)C)cc2)cc1 (tested in a mixture with another compound)
active: [1]; [7] 98% | [1]; [8] 90% | [1]; at 50.0 µM 87.5% | [2]; [7] 99% | [2]; [8] 93% | [2]; at 50.0 µM 88% | [3]; [7] 98% | [3]; [8] 95% | [3]; at 50.0 µM 89.7% | [4]; [7] 99% | [4]; [8] 95% | [4]; at 50.0 µM 87.7% | [5]; [7] 98% | [5]; [8] 93% | [5]; at 50.0 µM 88.5% | [6]; [7] 98% | [6]; [8] 91% | [6]; at 50.0 µM 86.5%

O=C1c2ccccc2C(=O)c2sc(Nc3cccc(Cl)c3)nc21
active: [1]; [7] 93% | [1]; [8] 98% | [1]; at 50.0 µM 89.6% | [2]; [7] 93% | [2]; [8] 99% | [2]; at 50.0 µM 92.2% | [3]; [7] 92% | [3]; [8] 99% | [3]; at 50.0 µM 93% | [4]; [8] 98% | [4]; at 50.0 µM 89.9% | [5]; [7] 98% | [5]; [8] 97% | [5]; at 50.0 µM 90.6% | [6]; [7] 92% | [6]; [8] 98% | [6]; at 50.0 µM 90.5%
inactive: [4]; [7] 54%

CCC(=O)Sc1ccccc1C(=O)Nc1ccc(Cl)cc1
active: [1]; at 50.0 µM 88.5% | [2]; at 50.0 µM 92.9% | [5]; [8] 74% | [6]; at 50.0 µM 85.2%
inactive: [1]; [7] 18% | [1]; [8] 43% | [2]; [7] 28% | [2]; [8] 64% | [3]; [7] 12% | [3]; [8] 47% | [3]; at 50.0 µM 52.4% | [4]; [7] 23% | [4]; [8] 62% | [4]; at 50.0 µM 53.1% | [5]; [7] 22% | [5]; at 50.0 µM 56.4% | [6]; [7] 29% | [6]; [8] 65%
